# From publication PMC11062922 (Nature Chemical Biology, 2023)
# Tests used:
# Design in all cases: species or system human, MV4-11 + K-562 + COLO205 + SK-N-BE2 + OVCAR-8
# [1] = test system: NCL; conditions: read-out: apparent Kd; compound concentrations: 100 nM and 1000 nM (sheet 'Samples'), CATDS: 1.71627638164802E-2; n = 1
# [2] = test system: PRKCZ; conditions: read-out: apparent Kd; compound concentrations: 100 nM and 1000 nM (sheet 'Samples'), CATDS: 1.7514325716089001E-2; n = 1
# [3] = test system: TESK2; conditions: read-out: apparent Kd; compound concentrations:100 nM and 1000 nM (sheet 'Samples'); n = 1
# [4] = test system: NEK2; conditions: read-out: apparent Kd; compound concentrations:100 nM and 1000 nM (sheet 'Samples'); n = 1
# [5] = test system: PKMYT1; conditions: read-out: apparent Kd; compound concentrations:100 nM and 1000 nM (sheet 'Samples'); n = 1
# [6] = test system: NEK1; conditions: read-out: apparent Kd; compound concentrations: 100 nM and 1000 nM (sheet 'Samples'), CATDS: 0.147931725525974; n = 1
# [7] = test system: PI4KB; conditions: read-out: apparent Kd; compound concentrations: 100 nM and 1000 nM (sheet 'Samples'), CATDS: 0.18067625739165599; n = 1
# [8] = test system: FES; conditions: read-out: apparent Kd; compound concentrations: 100 nM and 1000 nM (sheet 'Samples'), CATDS: 3.8230279183827799E-2; n = 1
# [9] = test system: PIK3C2B; conditions: read-out: apparent Kd; compound concentrations: 100 nM and 1000 nM (sheet 'Samples'), CATDS: 3.01337612448444E-2; n = 1
# [10] = test system: CLK3; conditions: read-out: apparent Kd; compound concentrations: 100 nM and 1000 nM (sheet 'Samples'), CATDS: 1.8485003347971998E-2; n = 1
# [11] = test system: NTRK1; conditions: read-out: apparent Kd; compound concentrations: 100 nM and 1000 nM (sheet 'Samples'), CATDS: 1.31353956305182E-2; n = 1
# [12] = test system: RPS6KA1; conditions: read-out: apparent Kd; compound concentrations: 100 nM and 1000 nM (sheet 'Samples'), CATDS: 1.0541415060752299E-2; n = 1
# [13] = test system: MAPK3; conditions: read-out: apparent Kd; compound concentrations:100 nM and 1000 nM (sheet 'Samples'); n = 1
# [14] = test system: NEK9; conditions: read-out: apparent Kd; compound concentrations: 100 nM and 1000 nM (sheet 'Samples'), CATDS: 2.1458730065113701E-2; n = 1
# [15] = test system: MAP2K3; conditions: read-out: apparent Kd; compound concentrations:100 nM and 1000 nM (sheet 'Samples'); n = 1
# [16] = test system: PIK3CB; conditions: read-out: apparent Kd; compound concentrations:100 nM and 1000 nM (sheet 'Samples'); n = 1
# [17] = test system: PRKDC; conditions: read-out: apparent Kd; compound concentrations:100 nM and 1000 nM (sheet 'Samples'); n = 1
# [18] = test system: SLC25A5; conditions: read-out: apparent Kd; compound concentrations:100 nM and 1000 nM (sheet 'Samples'); n = 1
# [19] = test system: T1, T10; conditions: read-out: apparent Kd; compound concentrations:100 nM and 1000 nM (sheet 'Samples'); n = 1
# T1 construct: gene NAT10
# [20] = test system: HSP90AA1; conditions: read-out: apparent Kd; compound concentrations: 100 nM and 1000 nM (sheet 'Samples'), CATDS: 6.9109754816413196E-2; n = 1
smiles,measurement,setting,value
Cl.Cl.Cl.c1ccc(Oc2ccc(Nc3ccnc4cc(-c5ccc(CN6CCNCC6)o5)ccc34)cc2)nc1.c1ccc(Oc2ccc(Nc3ccnc4cc(-c5ccc(CN6CCNCC6)o5)ccc34)cc2)nc1 [GW567142A],potency estimated from few doses,[1],1970 nM
same,potency estimated from few doses,[2],1820 nM
CCn1cc(-c2ccnc3[nH]c(-c4cccc(CN(C)C)c4)cc23)c(-c2ccc(NC(=O)N(C)C)cc2)n1 [GSK1070916],potency estimated from few doses,[3],1310 nM
CCN(CC)CCOc1ccc(Nc2ncc3cc(-c4c(Cl)cccc4Cl)c(=O)n(C)c3n2)cc1 [SB-601273],potency estimated from few doses,[4],1780 nM
same,potency estimated from few doses,[5],1030 nM
COc1cc(Nc2nccc(N3CCC(NC(=O)c4cccc(C#N)c4)C3)n2)cc(OC)c1OC (centres unmarked) [GSK1379751A],potency estimated from few doses,[6],1860 nM
CS(=O)(=O)c1ccc(-c2cnc(N)c(C(=O)Nc3ccccc3)n2)cc1 [VE-821],potency estimated from few doses,[7],812 nM
CN1CCN(Cc2ccc(NC(=O)Nc3ccc(N(C)c4ccnc(Nc5ccc(CS(C)(=O)=O)cc5)n4)cc3)cc2)CC1.Cl [GW827654A],potency estimated from few doses,[8],1230 nM
O=S(=O)(CCOCc1ccc(-c2ccc3ncnc(Nc4ccc(OCc5cccc(F)c5)c(Cl)c4)c3c2)o1)c1ccccc1 [GW615311X],potency estimated from few doses,[9],1160 nM
CNC(=O)c1ccccc1Nc1nc(Nc2cccc(CS(C)(=O)=O)c2)ncc1C.O=CO [GSK1520489A],potency estimated from few doses,[10],167 nM
same,potency estimated from few doses,[11],438 nM
same,potency estimated from few doses,[12],1010 nM
N#Cc1cccc(Nc2nccc(-c3cnn4ncccc34)n2)c1 [GW778894X],potency estimated from few doses,[13],975 nM
CC(C)c1nc(-c2cccc(NS(=O)(=O)c3c(F)cccc3F)c2F)c(-c2ccnc(Nc3ccc(N4CCOCC4)nc3)n2)s1 [GSK2008607A],potency estimated from few doses,[14],1100 nM
Nc1nc(N)c2nc(-c3ccccc3)[nH]c2n1 [SKF-12778],potency estimated from few doses,[15],2020 nM
same,potency estimated from few doses,[16],790 nM
same,potency estimated from few doses,[17],716 nM
same,potency estimated from few doses,[18],1960 nM
same,potency estimated from few doses,[19],1130 nM
Cc1[nH]nc2c1N=C(c1ccccc1Cl)c1cc([N+](=O)[O-])ccc1N2 [RO0274406-000],potency estimated from few doses,[20],1380 nM
